Laboratory results taken from PubChem BioAssay AID690 (Sanford-Burnham Center for Chemical Genomics, 2007).
Out of some 96,000 compounds screened, about 80 (0.08%) were called active. The rule behind the calls is not given here. Only a sample is shown. Results with a measured potency or affinity are listed apart. Residues, ends and D or L forms follow the SMILES beside them.

molecular target: Alkaline phosphatase, placental type (Homo sapiens) (UniProt P05187); experiment: inhibition of human placental alkaline phosphatase – biochemical, luminescence, HTS (AID 690); conditions: purified PLAP, luminescent substrate; at 20 µM; stronger effect = higher value
Sequence (P05187 whole entry, looked up): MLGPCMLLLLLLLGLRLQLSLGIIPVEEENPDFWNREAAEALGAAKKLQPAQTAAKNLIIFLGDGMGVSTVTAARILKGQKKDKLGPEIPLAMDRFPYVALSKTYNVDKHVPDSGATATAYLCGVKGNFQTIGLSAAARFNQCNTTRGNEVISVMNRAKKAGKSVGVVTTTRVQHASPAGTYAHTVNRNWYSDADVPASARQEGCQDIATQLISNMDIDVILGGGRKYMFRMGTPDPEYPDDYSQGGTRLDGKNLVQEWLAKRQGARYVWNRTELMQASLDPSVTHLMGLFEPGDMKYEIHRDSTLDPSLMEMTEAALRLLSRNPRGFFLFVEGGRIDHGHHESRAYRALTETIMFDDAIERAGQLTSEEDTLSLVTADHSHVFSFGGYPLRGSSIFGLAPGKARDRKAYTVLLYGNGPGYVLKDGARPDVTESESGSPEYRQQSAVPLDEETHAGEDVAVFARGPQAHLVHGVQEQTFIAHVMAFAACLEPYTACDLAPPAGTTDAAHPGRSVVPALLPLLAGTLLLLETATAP

inhibition, inactive:
O=C(CCCn1c(SCC(=O)NCC2CCCO2)nc2ccccc2c1=O)NCC1CCCO1 (stereo not given) -4.3%
O=C(CCCn1c(SCC(=O)NCC2CCCO2)nc2ccccc2c1=O)NCc1ccccc1 (stereo not given) -31.1%
CC(C)(C)c1nn(-c2ccccc2)c2[nH]c(=O)c(CNc3ccc4c(c3)OCCO4)cc12 -71.4%
Cc1ccc(C(=O)CN(C(=O)c2ccc(Cl)c(Cl)c2)N2C(=O)C3CCCCC3C2=O)cc1 (stereo not given) -10.4%
CCC(=O)Nc1cccc(C(=O)/C=C/c2ccccc2)c1 -3.5%
O=C(/C=C/NNC(=O)c1cccc(Br)c1)c1cccc(Br)c1 -55.3%
O=C(CCN1C(=O)c2ccccc2C1=O)NC1=NCCS1 8.9%
CC1=NOC(=O)/C1=C/c1ccc(N(C)C)cc1 -1.4%
CCOC(=O)C1=NN(c2ccccc2)C(=O)/C1=C\c1ccc(N(C)C)cc1 2.6%
Cc1ccc(C(=O)Nc2nc3ccc(S(C)(=O)=O)cc3s2)s1 1.6%
Cc1ccc(CS/C(Nc2ccccc2C)=C(\C#N)C(=O)NCc2ccco2)c(C)c1 -32.5%
CC(C)Oc1ccc(CNC(=O)CC(c2ccccc2)c2cc(Cl)ccc2O)cc1 (stereo not given) -26.3%
COC(=O)CSc1nsc(SCC(=O)OC)c1C#N 13.1%
CCc1c(C#N)c(N)nc(SCC(=O)OCc2ccccc2)c1C#N 14.4%
CS(=O)(=O)NCCSCc1ccc(Cl)cc1 -9.2%
c1ccc2c(CSCCc3ccncc3)cccc2c1 -15.7%
O=C(O)CSCc1ccc(Cl)cc1 -5.7%
c1ccc(SCCc2ccncc2)cc1 -3.2%
CCn1c(C)c(C(C)=O)c(N2CCN(c3ccccc3)CC2)nc1=S -3.4%
O=C(NCc1ccc2c(c1)OCO2)C1CCCN(S(=O)(=O)c2cccc3nonc23)C1 (stereo not given) -13.3%
O=C1N2CCSC2=NC1(Nc1ccccn1)C(F)(F)F (stereo not given) 2%
COc1ccc(CNC(=O)c2ccccc2[N+](=O)[O-])cc1 -9.5%
CCC(CC)NC(=O)Cc1ccccc1[N+](=O)[O-] -5.8%
Cc1ccc(N(CC(=O)NCc2ccncc2)S(C)(=O)=O)cc1Cl -7%
O=C(CSc1nnc(Cn2nnc3ccccc32)o1)N(Cc1ccc(F)cc1)c1ccccc1 2.6%
CCSc1nc2c(cnn2-c2ccc(C)c(C)c2)c(=O)[nH]1 -20.6%
COC(=O)CN1C(=O)S/C(=C/c2ccc(N3CCCCC3)o2)C1=O -25.9%
CCOC(=O)CN1C(=O)S/C(=C/c2ccc(N3CCCCC3)o2)C1=O -4.2%
CCO/C=C1/C(=O)N(CC)c2ccccc21 4.3%
O=C(OCC(O)CN1CCCCC1)C12CC3CC(CC(C3)C1)C2 (stereo not given) -58.5%
COC(=O)C(N)Cc1ccc(O)cc1 (stereo not given) 18.8%
COC(=O)C(CC(C)C)NC(=O)C(N)Cc1ccccc1 (stereo not drawn) (H-Phe-Leu-OMe; configuration not given here) -5.6%
O=C(CC(NC(=O)c1ccccc1Cl)c1ccccc1)Nc1ccc2c(c1)OCO2 (stereo not given) 2.4%
Cc1cccc(NC(=O)C2c3ccccc3C(=O)N3CCc4ccccc4C23)n1 (stereo not given) 2.2%
O=C(/C(=C/c1ccc(Cl)cc1)c1nc2ccccc2[nH]1)c1cccs1 -30.3%
COc1cc(/C=C(/C(=O)c2cccs2)c2nc3ccccc3[nH]2)ccc1O 33.6%
COc1cc(CNCCc2ccc(F)cc2)ccc1OCc1ccc(Cl)nc1 -50.6%
O=C(N1CCOCC1)C12CC3CC(C1)CC(c1ccccc1)(C3)C2 -20.7%
CSC1=N/C(=C\c2ccc(C)cc2)C(=O)S1 1.7%
CCSC1=N/C(=C\c2ccc(C(=O)O)cc2)C(=O)S1 11.5%
Cn1nc([N+](=O)[O-])nc1N1CCN(c2ccc(F)cc2)CC1 20.5%
CCOC(=O)N1CCC(NC(=O)C(CC(C)C)NC(=O)C2CCC(C)CC2)CC1 (stereo not given) -63.6%
CCN(CC)C(=O)Cn1c(=O)n(-c2ccccc2)c(=O)n1CC(=O)N(CC)CC 8.2%
COC(=O)c1cn[nH]c1NC(=S)Nc1ccc(Cl)c(Cl)c1 -146%
COC(=O)c1cn[nH]c1NC(=S)Nc1ccc(C)cc1Cl -10%
CN(C)S(=O)(=O)c1cccc(C(=O)Nc2cc(Cl)cc(Cl)c2)c1 -58.5%
Cc1noc(C)c1COC(=O)COc1ccc2c(C)cc(=O)oc2c1 8.3%
CCOC(=O)/C(C#N)=C1/C=Cc2ccccc2N1CC 3.8%
CCN1C(=C2C(=O)c3ccccc3C2=O)C=Cc2ccccc21 46.7%
CCOc1ccc(CSC(=N)N)cc1[N+](=O)[O-] -79.6%
CCCCCOc1ccc(CSC(=N)N)cc1[N+](=O)[O-] 34.2%
CCN1/C(=C2\OC(=S)N(C)C2=O)Sc2ccccc21 13.9%
CCN1/C(=C/C(=O)c2ccco2)Sc2ccccc21 -0.2%
CCN(CC)S(=O)(=O)c1ccc(C(=O)Nc2cc(C)cc(C)c2)cc1 6%
Cc1ccc2nc(SCC(=O)Nc3ccc4c(c3)OCCO4)[nH]c2c1 -75.7%
